High-throughput results: PubChem BioAssay, National Center for Advancing Translational Sciences (NCATS)
In the library only some 15% were active in any assay of this set; here they are far more common.
VP16 counter: inhibits Gal4-VP16 luciferase reporter, ROR gamma counter-screen; Drosophila S2 Gal4-VP16 UAS-luciferase, luminescence, 20 h; hit rate 3.5% among 310,000; Potency, µM (highest dose often 53.6 µM), inactives show at the highest dose activity, negative = inhibition, most hits filed as inhibitors;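 note: Gal4-VP16 expression switched on by copper sulfate through the metallothionein promoter; nearly all actives have a fitted effect of over 50% in size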
RORg inh: inhibitors of mouse ROR gamma transcriptional activity; Drosophila S2 Gal4-RORgamma UAS-luciferase reporter, 20 h; Potency, µM (doses to about 53.6 µM), for the others: at the top dose activity change, negative = inhibition, usual class: inhibitors; hit rate 5.4% among 310,000; AID 2551; note: nearly all actives have a fitted effect of over 60% in size
Target sequence (P51450 whole entry, looked up, the tested form may be a part): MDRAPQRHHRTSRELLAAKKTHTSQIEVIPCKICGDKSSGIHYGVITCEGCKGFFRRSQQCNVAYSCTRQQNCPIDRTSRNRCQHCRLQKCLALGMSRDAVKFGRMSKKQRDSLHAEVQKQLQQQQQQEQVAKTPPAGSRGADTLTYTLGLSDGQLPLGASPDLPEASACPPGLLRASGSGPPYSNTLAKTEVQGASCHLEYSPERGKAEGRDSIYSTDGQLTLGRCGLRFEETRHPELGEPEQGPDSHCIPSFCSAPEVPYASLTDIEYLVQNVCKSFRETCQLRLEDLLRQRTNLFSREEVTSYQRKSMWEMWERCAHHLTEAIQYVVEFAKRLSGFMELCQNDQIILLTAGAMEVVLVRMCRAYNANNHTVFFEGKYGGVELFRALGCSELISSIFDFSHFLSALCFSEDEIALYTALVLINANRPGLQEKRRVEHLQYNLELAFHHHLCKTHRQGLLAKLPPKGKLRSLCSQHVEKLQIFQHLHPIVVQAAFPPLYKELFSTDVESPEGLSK
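Stably transfected Drosophila Schneider cells are the test system, with ROR gamma fused to Gal4 and luciferase under UAS control; luminescence is read after 20 hr of 700 uM copper sulfate induction at ambient temperature.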
ELG1 DNA repair: blocks ELG1-dependent DNA repair in HEK293T cells | HEK293T ELG1-luciferase reporter, luminescence, 16 h; DNA damage induced by 5-fluorouridine | Potency, µM (highest dose often 46.1 µM), for the others: top-dose activity change, negative = inhibition, most hits filed as inhibitors | hit rate 2.3% among 330,000 | AID 504467; note: nearly all actives have a fitted effect of over 55% in size
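5-Fluorouridine DNA damage + compound/DMSO, 2,000 cells/well, 16 h, 37 °C/5% CO2. ONE-Glo, 30 min RT, luminescence. Readout = decrease in reporter signal.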
ALOX12 inh: inhibitors of human 12S-lipoxygenase ALOX12. purified 12hLO, xylenol orange hydroperoxide absorbance. Potency, µM (top dose mostly 108 µM), for the others: at the highest dose activity change, negative = inhibition, most hits filed as inhibitors. hit rate 1.1% among 580,000
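Purified human 12hLO at 150 nM in 25 mM Hepes, 0.01% Triton X-100, pH 7.0, preincubated 15 min at room temperature with compound. Reaction started with 40 uM arachidonic acid, 30 min at room temperature. Hydroperoxide measured by Fe-xylenol orange, 573/405 nm absorbance ratio.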
TDP1 cell noCPT: qHTS for Inhibitors of human tyrosyl-DNA phosphodiesterase 1 (TDP1): qHTS in cells in absence of CPT | DT40 Tdp1-/- hTDP1 cells, no CPT, ATP luminescence, 48 h | Potency, µM (titrated, usually from 46.2 µM), for inactives: at the top dose activity change, negative = growth inhibition, usual class: inhibitors | hit rate 15% among 420,000 | AID 686978, 2013; note: nearly all actives have a fitted effect of over 55% in size
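Compound effects on proliferation are scored in DT40 Tdp1-/-;hTDP1 cells in the absence of CPT. ATP levels (CellTiter-Glo luminescence) are recorded after a ≥48 hr, 37 °C incubation.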
TDP1 cell CPT: growth inhibition of DT40 Tdp1-/-;hTDP1 cells with camptothecin (screen for TDP1 inhibitors). chicken DT40 Tdp1-/-;hTDP1 cells + 20 nM CPT, ATP luminescence, 48 h. Potency, µM (highest dose often 46.2 µM), inactives show at the highest dose activity change, negative = growth inhibition, usual class: inhibitors. hit rate 12% among 420,000; note: nearly all actives have a fitted effect of over 55% in size
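Chicken DT40 Tdp1-/- cells complemented with human TDP1, 400 cells/well, exposed to compounds plus 20 nM camptothecin for at least 48 h at 37 C; viability read as ATP content by CellTiter-Glo luminescence.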
Starred values were filed as active, the others as inactive; i = inactive; ? = inconclusive; / = no result given; [ ] = remark or other dose. Calls come from the whole dose curve; as a rule, active = well fitted curve in the direction sought with a large enough effect; inconclusive = small, poorly fitted or top-dose-only effect, or another doubt; inactive = no such curve, though single readings can be large; an effect the other way counts as inactive or inconclusive. % is set by controls: 0 for no effect and ±100 for the full control effect; potency is the fitted concentration of half-maximal effect.

SMILES	VP16 counter	RORg inh	ELG1 DNA repair	ALOX12 inh	TDP1 cell noCPT	TDP1 cell CPT
CC(C)Sc1ccc2ccccc2n1	/	/	/	-40%	/	/
Cc1ccc(-c2noc(COc3ccc4c(C)cc(=O)oc4c3)n2)cc1	/	/	/	5%	/	/
S=C(NCC1CC1)N/N=C/c1ccccc1Cl	?	5.6µM*	-5%	?	23µM*	?
O=C(Nc1ccc(Cl)c(Cl)c1)Nc1ccccc1O	-2%	?	?	30%	?	?
CC(=O)c1ccc(Oc2ncnc3sccc23)cc1	1%	24%	?	4%	-22%	6%
Cc1c(Cl)cccc1N=Cc1ccc(C=Nc2cccc(Cl)c2C)cc1	/	/	/	1%	/	/
CN(Cc1nc(C2CC2)no1)C(=O)c1cc(Cn2ccc3ccccc32)[nH]n1	/	/	/	50%	/	/
O=C(c1ccc(F)c(Cl)c1)N1CCC2(CC1)CN(c1ccccc1)C2=O	/	/	/	39%	/	/
Cc1ccc(C(=O)Nc2ccc(-c3nc4ccccc4o3)cc2)cc1	/	/	/	-4%	/	/
O=C1C2C3C=CC(C3)C2C(=O)N1c1cccnc1 (centres undefined)	-14%	-10%	/	6%[57.4 µM]	1%	-8%
CCOC(=O)c1oc2ccc(S(=O)(=O)N3CCOCC3)cc2c1C	0%	0%	-1%	17%	-13%	-17%
COc1cccc(CNC(=O)c2nc(-c3ccccc3)oc2C)c1	/	/	/	-19%	/	/
Cc1cc2ncc(-c3cccc(Br)c3)nc2cc1C	/	/	/	-1%	/	/
Cc1ccc(C2=NN3C(C2)c2ccccc2OC32C(=O)Nc3ccccc32)cc1 (centres undefined)	?	13µM*	?	?	?	?
COc1cc2c(cc1OC)C(c1ccc(-c3cc(Cl)ccc3Cl)o1)=NCC2	-1%	0%	?	/	1.6µM*	2.6µM*
COc1ccc(C2Cn3nnc(C(=O)N4CCN(C(=O)c5ccccc5F)CC4)c3CO2)cc1 (centres undefined)	/	/	/	43%	/	/
CCc1ccccc1NC(=O)Cn1c(C)cc2nc3n(c(=O)c21)CCCCC3	/	/	/	-1%	/	/
COc1ccccc1NS(=O)(=O)c1ccc(NN=C2CCCC2)c([N+](=O)[O-])c1	18µM*	?	-18%	-22%	16µM*	18µM*
COC(=O)COc1ccc2c(C)c(-c3ccc(Cl)cc3)c(=O)oc2c1	/	/	/	24%	/	/
CCc1ccc(S(=O)(=O)Nc2ccc3c(c2)sc(=O)n3C)cc1	/	/	/	?	15µM*	21µM*
COc1cc(C(=O)Nc2ccc(Cl)cc2)nc2ccc(Cl)cc12	/	/	/	-1%	/	/
Cc1cccc(-n2cnc3cc(C(=O)NCc4ccc(F)cc4)ccc32)c1	/	/	/	-7%	/	/
O=C(CSc1nc2ccccc2c(=O)[nH]1)Nc1ccccc1	/	/	/	-1%	/	/
Cc1cccc(C)c1NC(=O)Cn1cc(C(=O)c2ccco2)c2ccccc21	/	/	/	-19%	?	?
COc1ccccc1Oc1nc2ccccn2c(=O)c1/C=C(\C#N)C(=O)Nc1c(C)n(C)n(-c2ccccc2)c1=O	-3%	19%	?	-7%	-17%	4%
SMILES	VP16 counter	RORg inh	ELG1 DNA repair	ALOX12 inh	TDP1 cell noCPT	TDP1 cell CPT
Cc1cc2c(c(=O)n1Cc1ccc3c(c1)OCO3)C(c1ccccc1Cl)C(C#N)=C(N)O2 (centres undefined)	/	/	/	3%	/	/
CC(C)(C)c1ccc(-c2n[nH]c(=S)n2C2CCCC2)cc1	4.5µM*	2.5µM*	?	?	16µM*	?
CCOc1ccc2nc(N/C(N)=N/C(=S)Nc3ccc(C)c(C)c3)nc(C)c2c1	?	1.8µM*	1%	45µM*	-45%	-83%
CCc1ccc(Nc2nc3c(S(=O)(=O)c4cccc(Cl)c4)nnn3c3ccsc23)cc1	/	/	/	-16%	4.6µM*	6.5µM*
Cc1ccc(O)c(C(=O)c2cnn(C(=O)COc3ccc(Cl)cc3)c2)c1	?	?	16µM*	4%	-27%	-28%
Cc1ccc(S(=O)(=O)NCC(c2ccco2)N2CCN(c3ccccc3F)CC2)cc1 (centres undefined)	/	/	/	0%	16µM*	?
O=[N+]([O-])c1ccc(S(=O)(=O)NNC(=S)NCCc2ccccc2)cc1	11µM*	8.9µM*	?	?	3%	-5%
COc1cc(/C=C2/SC(=S)N(CCC(=O)Nc3ccc(C(=O)O)cc3)C2=O)cc(OC)c1OC	-4%	-26%	3%	?	13%	9%
O=c1[nH]c2ccc(Br)cc2c(-c2ccccc2)c1CN1CCCCC1	/	/	/	22µM*	/	/
COc1ccc(-c2ccc(N3C(c4cc(OC)cc(OC)c4)=Cc4ccc(OC)cc4C3CC(C)=O)cc2)cc1 (centres undefined)	/	/	/	?	6.5µM*	5.2µM*
Clc1ccc(CSc2nnc(-c3ccccn3)n2Cc2cccs2)cc1Cl	/	/	/	9%	18µM*	?
CCC1(CC)Cc2ccccc2-c2nc(-c3ccccc3)oc(=O)c21	-7%	0%	1%	/	16µM*	?
COc1ccc(NC(=O)Cc2c(C)c3c(O)cc(C)cc3oc2=O)c(OC)c1	/	/	/	14%	/	/
CC(Sc1nnc(-c2ccco2)o1)C(=O)Nc1ccc2c(c1)OCO2 (centres undefined)	/	/	/	-35%	/	/
O=c1c2ccccc2[nH]c(=S)n1-c1cccc(S(=O)(=O)N2CCCC2)c1	?	3.2µM*	-19%	-5%	?	?
Cn1nc(C(=O)Nc2nc3ccccc3[nH]2)c2ccccc2c1=O	?	?	18%	-23%	16µM*	18µM*
CCc1ccc(-c2csc3ncn(CC)c(=O)c23)cc1	8%	8%	-4%	4%	2%	-2%
O=C(NC(=S)Nc1ccccc1Br)C1CCCC1	7.1µM*	3.2µM*	?	?	?	-21%
Cc1ccc(CCNC(=O)CN(c2ccc(C)cc2)S(=O)(=O)c2c(C)noc2C)cc1	-1%	-1%	0%	30%	16µM*	?
COc1cc(OC)cc(N(C(=O)c2ccco2)C(C(=O)NC2CCCC2)c2ccc(N(C)C)cc2)c1 (centres undefined)	0%	6%	?	483%	?	?
CC(C)(O)C(=O)NNC(=S)NCc1ccco1	6%	40%	-3%	i	-8%	-7%
O=S(=O)(Nc1nc(-c2ccco2)c(-c2ccco2)s1)c1ccc(F)cc1F	/	/	/	7.9µM*	-18%	-18%
